# From ChEMBL document CHEMBL1201862, “PubChem BioAssay data set” (2004)
# Measured potencies and affinities stand elsewhere.
# Test: A High Throughput Confirmatory Assay used to Identify Novel Compounds that Inhibit Mycobacterium Tuberculosis in the absence of Glycerol using Purified and Synthesized Compounds (5).
# Assay type: functional; call rule not given here
row,SMILES,IC90
1,Cc1[nH]c2ccccc2c1C(=O)COC(=O)c1ccc([N+](=O)[O-])s1,> 68.8 µM (active)
2,CCCc1cc(C(N)=S)ccn1,> 100 µM (active)
3,CNC(=O)CSc1nc2ccccc2c(=O)[nH]1,> 100 µM (active)
4,Cc1cc(Br)ccc1NC(=O)c1cnc(N2CCN(c3ccccn3)CC2)c2ccccc12,> 100 µM (active)
